Data on eight compounds can be found in PubChem BioAssay (NCATS).

Structures are written as SMILES. Several values for one entry are separate records, joined by “and”; a condition that tells them apart may be missing. Identical values can stand only once. Inconclusive results are not listed. Activity calls are given as the source filed them. Unless noted, calls follow the shape of the dose curve; as a rule, active = well fitted curve in the direction sought with a large enough effect; inconclusive = small, poorly fitted or top-dose-only effect, or another doubt; inactive = no such curve, though single readings can be large; an effect the other way counts as inactive or inconclusive.

Assay [1] addresses Hexokinase-4 (Homo sapiens) + Glucokinase regulatory protein (Homo sapiens) (UniProt P35557+Q14397). As to the kind of experiment: qHTS assay for inhibitors of recombinant human GCK-GKRP interaction: HTRF assay (AID 743207).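 Also: 0% = DMSO with GCK present and -100% = DMSO wells lacking GCK.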 Put shortly: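 Steps: dispense GCK–GKRP complex (5 nM each, GST- and FLAG-tagged) with 2 uM S6P; pin in compounds; add XL665/Eu-cryptate-labelled antibodies; incubate 60 min at room temperature; read time-resolved FRET at 665 and 615 nm.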
On the technique in general: qHTS replaces the single test concentration by a dilution series.

A short description of assay [2]: qHTS Assay for Identifying Gametocytocidal Compounds (AID 743244). Also: potency is read from the fitted curve at half-maximal effect.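 As to max response: % is scaled to controls: 0 for no effect and ±100 for the full control effect; actives lower the fluorescent signal which means gametocytes are killed.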 The following applies: P. falciparum 3D7 stage III-V gametocytes, alamarBlue, 72 h; max response: stronger effect = lower value. In outline: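 In this qHTS viability screen, late-stage 3D7 gametocytes are incubated with compound for 72 h, then with alamarBlue for 24 h; reduced resorufin fluorescence marks killing.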

A short description of assay [3]: qHTS profiling for inhibitors of Plasmodium falciparum (3D7) proliferation (AID 743322; call rule not given here;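 also: infected erythrocytes exposed to compound for 72 h before lysis; 100% = DMSO vehicle wells and 0% = 0.29 µM artemisinin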). The following applies: P. falciparum 3D7 proliferation; at 28.7 µM (top of the series) unless noted. In outline:
(§1)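 Erythrocytes infected with P. falciparum (0.3% parasitemia, 2.5% hematocrit) incubated with compounds 72 h at 37 C, 5% CO2. Lysis with saponin/Triton buffer containing SYBR Green I, overnight at room temperature in the dark; DNA fluorescence (485/535 nm) normalised to 0.29 uM artemisinin and DMSO.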

A short description of assay [4]: qHTS profiling for inhibitors of Plasmodium falciparum (DD2) proliferation (AID 743323; call rule not given here). To be noted: lower = more inhibition; at 28.7 µM (top of the series) unless noted. Put shortly: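 Parasite proliferation measured via DNA-dye fluorescence, as uninfected erythrocytes lack DNA. Cultures at 0.3% parasitemia and 2.5% hematocrit incubated 72 h with compound; signal scaled between vehicle and 0.29 uM artemisinin wells.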

Assay [5] is described as follows: qHTS profiling for inhibitors of Plasmodium falciparum (HB3) proliferation (AID 743324).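 Also: 100% = DMSO vehicle wells and 0% = artemisinin-treated control wells.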 The following applies: Plasmodium falciparum HB3 blood-stage proliferation; at 28.7 µM (top of the series) unless noted. Put shortly: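 P. falciparum HB3 grown in erythrocytes (0.3% parasitemia, 2.5% hematocrit final) with compound for 72 h at 37 C, 5% CO2. Parasite DNA detected by SYBR Green after saponin/triton lysis overnight; normalized to 0.29 uM artemisinin and DMSO.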

Assay [6] is described as follows: qHTS profiling of the MIPE4 collection as inhibitors of Plasmodium falciparum (3D7) proliferation (AID 743344; call rule not given here). To be noted: P. falciparum 3D7 in erythrocytes, SYBR Green DNA fluorescence, 72 h; at 28.5 µM (top of the series) unless noted. Put shortly: as §1
Assay [7] can be described thus: qHTS profiling of the MIPE4 collection as inhibitors of Plasmodium falciparum (DD2) proliferation (AID 743345; call rule not given here). The following applies: P. falciparum Dd2 in erythrocytes, SYBR Green DNA, 72 h; at 28.5 µM (top of the series) unless noted. In outline:
as §1

Assay [8] is described as follows: qHTS profiling of the MIPE4 collection as inhibitors of Plasmodium falciparum (DD2) proliferation (Rep 2) (AID 743346; call rule not given here). To be noted: P. falciparum Dd2 in erythrocytes, SYBR Green DNA, 72 h; at 28.5 µM (top of the series) unless noted. Put shortly: as §1
A short description of assay [9]: qHTS profiling of the MIPE4 collection as inhibitors of Plasmodium falciparum (HB3) proliferation (AID 743347; call rule not given here;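 also: plate controls were DMSO vehicle wells for no effect and artemisinin wells for full effect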). The following applies: P. falciparum HB3 in erythrocytes, SYBR Green DNA, 72 h; at 28.5 µM (top of the series) unless noted. Put shortly: as §1
Assay [10] is described as follows: High-throughput drug toxicity screening in the BPDCN cell line Gen2.2 (AID 1224824; call rule not given here;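 also: cells exposed to compounds for 48 h before reading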). To be noted: Gen2.2 BPDCN cells; at 45.8 µM (top of the series) unless noted. In outline: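 Gen2.2, 500 cells/well, phenol red-free RPMI/10% FBS/Pen-Strep; 48 h cpd, 37 °C/5% CO2; CTG lum, 15 min RT. Norm: DMSO = 100%, bortezomib 9.2 uM final = 0%.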
A short description of assay [11]: High-throughput drug toxicity screening in the BPDCN cell line Cal-1 (AID 1224825; call rule not given here). The following applies: Cal-1 BPDCN cell viability, qHTS; at 45.8 µM (top of the series) unless noted. In outline: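 500 Cal-1 cells/well, RPMI + glutamine + 10% FBS (phenol red-free); cpd added by pin tool; 48 h, 37C, 5% CO2; CTG 15 min RT, lumi read. Normalised: DMSO 100%, bortezomib 9.2 uM 0%.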

The nature of assay [12]: qHTS assay for measurement of the activity of small molecule inhibitors on Zika virus induced Caspase-3 activity in human iPSC derived neural progenitor cells (hNPCs) (AID 1224857). Also: % of control where 0% means no effect; nearly all actives have a fitted effect of over 65% in size. In outline: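 In medium with heparin 2 ug/ml and cyclopamine 2 uM, hNPCs (350 cells/well) received compound for one hour and then Zika virus at 2 FFU/cell; caspase activity was measured by Caspase-Glo 3/7 luminescence 6 h post-infection.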

Assay [13] in a line: qHTS assay for measurement of the activity of small molecule inhibitors on Zika virus induced Caspase-3 activity in human astrocytoma cells (AID 1224859).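 Also: plate controls were ZIKV-infected untreated cells for no effect and uninfected cells for full effect.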 Put shortly:
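A cell-based luminescent caspase-3/7 assay used SNB-19 cells infected with ZIKV (2 FFU/cell) for 6 h following 1 h compound pretreatment.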

Assay [14] can be described thus: qHTS Screen of the MIPE 4.0 Collection Against Ewings Sarcoma (RDES) (AID 1259252). Also: nearly all actives have a fitted effect of over 35% in size. Also: potency is read from the fitted curve at half-maximal effect. Put shortly:
(§2)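 CellTiter-Glo luminescence after 48 h compound exposure (titration) gave viability; percent activity used DMSO-treated cells as no inhibition and medium-only wells as full inhibition. Cells grown in RPMI/5% FBS, dosed 4 h post-seeding.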

Assay [15] is described as follows: qHTS Screen of the MIPE 4.0 Collection Against Ewings Sarcoma (TC71) (AID 1259253). Also: nearly all actives have a fitted effect of over 40% in size. Also: potency is read from the fitted curve at half-maximal effect. In outline: as §2
Assay [16] is described as follows: qHTS Screen of the MIPE 4.0 Collection Against Ewings Sarcoma (EW8) (AID 1259255). Also: nearly all actives have a fitted effect of over 35% in size. Also: potency is read from the fitted curve at half-maximal effect.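 As to viability: 100% = DMSO-treated cells and 0% = medium-only wells without cells.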 Put shortly:
as §2

The nature of assay [17]: qHTS assay for cell viability of HEK293 cells (AID 743288). Also: nearly all actives have a fitted effect of over 50% in size. Also: potency is read from the fitted curve at half-maximal effect. As to max response: % is scaled to controls: 0 for no effect and ±100 for the full control effect. The following applies: ATP luminescence (CellTiter-Glo), 18 h; max response: stronger effect = lower value. Put shortly:
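The Tox21 protocol used parental HEK293 cells treated for 18 h at 37 C with compounds delivered by pintool; ATP-coupled luminescence after 30 min at room temperature gave viability.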

Assay [18] can be described thus: qHTS assay for cell viability of the p53RE-bla HCT-116 cell line (AID 743292). Also: % is scaled to controls: 0 for no effect and ±100 for the full control effect; nearly all actives have a fitted effect of over 55% in size. In outline:
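CellSensor p53RE-bla HCT-116 cells (4,000/well) pre-incubated 5 h at 37 C, then exposed to compounds in DMSO for 16 h at 37 C. Viability read as ATP content by CellTiter-Glo luminescence after 30 min at room temperature.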

Chain of Hexokinase-4 (Homo sapiens) + Glucokinase regulatory protein (Homo sapiens) (P35557 whole entry, looked up): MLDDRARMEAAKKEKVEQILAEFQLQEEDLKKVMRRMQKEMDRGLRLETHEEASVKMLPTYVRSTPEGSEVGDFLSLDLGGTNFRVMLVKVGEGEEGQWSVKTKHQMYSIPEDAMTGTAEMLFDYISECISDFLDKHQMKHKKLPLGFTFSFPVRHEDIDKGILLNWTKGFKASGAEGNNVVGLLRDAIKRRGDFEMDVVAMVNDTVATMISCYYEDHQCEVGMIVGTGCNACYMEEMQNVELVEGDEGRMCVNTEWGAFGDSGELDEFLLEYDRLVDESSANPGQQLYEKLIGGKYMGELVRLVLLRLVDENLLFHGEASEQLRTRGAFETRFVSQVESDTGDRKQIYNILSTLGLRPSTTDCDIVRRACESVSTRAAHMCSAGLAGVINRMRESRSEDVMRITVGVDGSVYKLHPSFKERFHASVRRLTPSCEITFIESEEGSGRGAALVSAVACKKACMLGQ
Chain of Hexokinase-4 (Homo sapiens) + Glucokinase regulatory protein (Homo sapiens) (Q14397 whole entry, looked up): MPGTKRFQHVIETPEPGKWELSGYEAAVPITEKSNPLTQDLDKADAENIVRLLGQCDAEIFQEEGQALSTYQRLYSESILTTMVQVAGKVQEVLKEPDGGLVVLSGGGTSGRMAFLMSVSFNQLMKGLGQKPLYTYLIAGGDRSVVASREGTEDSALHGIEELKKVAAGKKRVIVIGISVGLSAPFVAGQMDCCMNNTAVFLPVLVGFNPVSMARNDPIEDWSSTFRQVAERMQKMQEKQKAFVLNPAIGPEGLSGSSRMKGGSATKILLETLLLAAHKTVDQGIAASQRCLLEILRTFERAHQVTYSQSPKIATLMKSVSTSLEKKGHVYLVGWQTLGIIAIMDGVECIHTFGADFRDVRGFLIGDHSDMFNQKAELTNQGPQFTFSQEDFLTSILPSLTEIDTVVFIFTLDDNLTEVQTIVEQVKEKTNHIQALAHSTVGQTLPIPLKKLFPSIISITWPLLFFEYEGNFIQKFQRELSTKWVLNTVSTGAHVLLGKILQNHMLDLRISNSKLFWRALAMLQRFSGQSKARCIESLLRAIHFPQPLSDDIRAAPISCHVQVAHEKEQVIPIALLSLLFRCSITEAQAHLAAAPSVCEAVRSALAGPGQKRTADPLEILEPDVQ

Regarding `Cc1cccc(-c2[nH]c(C(C)(C)C)nc2-c2ccc3nccnc3c2)n1`, the outcome in assay [1] was inactive. For the same compound, the Potency in assay [2] is 662 nM (active); in assay [14] it was 16.6 µM (active); in assay [15], 26.4 µM (active); in [16], 23.5 µM (active). Moreover, the remaining parasite growth % (stronger effect = lower value) in [3] was 54.8%. In addition, the activity, percent of control in assay [4] was determined as 67.1%. The remaining proliferation (% of control), lower = more inhibition in assay [5] worked out at 27%. In assay [6], this compound registered a parasite growth, % of DMSO control of 23.7%. Further, the parasite growth remaining, % of DMSO control (lower = more inhibition) in [7] worked out at 47.6%. For the same compound, the parasite growth, % of control (lower = inhibition) in assay [8] worked out at 34.2%. The growth, % of control in assay [9] is 6.8%. The cell viability, % of control (lower = more cytotoxic) in assay [10] came out at 391%. In [11], the viability (% of control) is 15.5%. For the same compound, the Potency entry in [12] and in assay [13] was “inactive” throughout.
In the case of `Cn1cnc([N+](=O)[O-])c1Sc1ncnc2nc[nH]c12`, in assay [1], the result was inactive. In addition, the Potency in [2] is 39.8 µM (active) and 1.26 µM (active); in assay [17], 4.47 µM (active) and 5.01 µM (active); in assay [14], 2.64 µM (active); in assay [15] it was 1.18 µM (active); in assay [16], 4.69 µM (active). In addition, the parasite growth, % of DMSO control in assay [6] was 47.3%. Moreover, in assay [8], the parasite growth, % of control (lower = inhibition) was determined as 33.8%. This compound also showed a growth, % of control in [9] of 45.9%. Besides, the cell viability, % of control (lower = more cytotoxic) in [10] was 16.2%. Further, the viability (% of control) in assay [11] amounted to 93.1%. In addition, the Potency entry in assay [12] and in assay [13] was “inactive” throughout.
`NCCCC(N)(C(=O)O)C(F)F` (stereo not given): the outcome in [1] was inactive. Moreover, the max response in assay [2] is 5.66% (inactive) and 8.03% (inactive). This compound also returned a parasite growth, % of DMSO control in [6] of 98%. Besides, the parasite growth remaining, % of DMSO control (lower = more inhibition) in assay [7] amounted to 95.9%. Moreover, the parasite growth, % of control (lower = inhibition) in assay [8] was 157%. The same compound registered a growth, % of control in assay [9] of 107%. For the same compound, in assay [10], the cell viability, % of control (lower = more cytotoxic) amounted to 77.2%. In assay [11], the viability (% of control) is 47.4%. The Potency result in [12], in [13], in assay [14], in assay [15] and in [16] was “inactive” each time.
Consider `CCn1cc(C(=O)O)c(=O)c2cc(F)c(N3CCNC(C)C3)c(F)c21` (stereo not given), for which, in assay [1], the result was inactive. For the same compound, in [2], the max response was 19.5% (inactive) and 11.6% (inactive) and 13.2% (inactive). The compound further yielded a parasite growth, % of DMSO control in assay [6] of 49.1%. Also, the parasite growth, % of control (lower = inhibition) in assay [8] is 83.6%. The same compound had a growth, % of control in assay [9] of 91.5%. Further, in assay [10], the cell viability, % of control (lower = more cytotoxic) turned out to be 176%. The viability (% of control) in [11] is 107%. For the same compound, the Potency entry in assay [12], in [13], in assay [14], in assay [15] and in [16] was “inactive” each time.
Take `CNC[C@H](O)c1cccc(O)c1`: in assay [1], the result was inactive. The max response is -1.17% (inactive) and 7.6% (inactive) in [2]; -12.3% (inactive) in assay [17]. For the same compound, the Potency result in [18], in assay [12], in [13], in assay [14], in [15] and in assay [16] was “inactive” each time. This compound also had a parasite growth, % of DMSO control in assay [6] of 102%. Also, the parasite growth remaining, % of DMSO control (lower = more inhibition) in assay [7] was 98.1%. The parasite growth, % of control (lower = inhibition) in assay [8] was found to be 94.6%. In assay [9], this compound registered a growth, % of control of 92.6%. Besides, the cell viability, % of control (lower = more cytotoxic) in [10] was found to be 196%. Besides, in assay [11], the viability (% of control) amounted to 133%.
As to `O=C(O)COCCN1CCN(C(c2ccccc2)c2ccc(Cl)cc2)CC1` (stereo not given), the outcome in [1] was inactive. Moreover, the max response in assay [2] was -12% (inactive) and 28.9% (inactive). Moreover, in [6], the parasite growth, % of DMSO control is 82.3%. In addition, in assay [7], the parasite growth remaining, % of DMSO control (lower = more inhibition) came out at 104%. Also, the parasite growth, % of control (lower = inhibition) in assay [8] worked out at 72.8%. This compound came in with a growth, % of control in assay [9] of 91%. For the same compound, the cell viability, % of control (lower = more cytotoxic) in assay [10] came out at 178%. Further, the viability (% of control) in assay [11] was determined as 124%. Further, the Potency entry in [12], in [13], in assay [14], in [15] and in assay [16] was “inactive” throughout.
Regarding `O=c1[nH]cnc2[nH]ncc12`, in [1], the result was inactive. Further, the max response in assay [17] was 10.5% (inactive). Also, the Potency entry in [18], in [12], in assay [13], in assay [14], in [15] and in [16] was “inactive” each time. The cell viability, % of control (lower = more cytotoxic) in assay [10] is 124%. The viability (% of control) in assay [11] is 101%.
On to `CCCCNc1cc(C(=O)O)cc(S(N)(=O)=O)c1Oc1ccccc1`, for which, in assay [1], the outcome was inactive. In assay [2], the max response was -3.91% (inactive) and 1.19% (inactive). The compound further returned a parasite growth, % of DMSO control in assay [6] of 87.9%. Also, the parasite growth remaining, % of DMSO control (lower = more inhibition) in [7] was 99.3%. In addition, in assay [8], the parasite growth, % of control (lower = inhibition) came out at 102%. For the same compound, the growth, % of control in assay [9] is 84%. Besides, in [10], the cell viability, % of control (lower = more cytotoxic) was 596%. Besides, the viability (% of control) in [11] amounted to 113%. In addition, the Potency entry in assay [12], in [13], in assay [14], in assay [15] and in assay [16] was “inactive” in each case.
